Measurements published in PubChem BioAssay AID1159580 (chemical genetic matrix, 2015).
“And” between values parts separate entries of the source, which are not always exact repeats. Equal values may be shown once. The whole screen tested about 5,500 compounds, of which about 2,000 (36%) were called active. Another 18% or so got no clear call; they are omitted. Cut-off read from the data, not from the text of the source: active = normalized growth mostly below about 0.91 (no sharp cut-off); inconclusive = no clear call, values can overlap the other calls; inactive = mostly above about 0.92. The list shows a part of the results.

Assay: chemical genetic growth profiling, strain panel (AID 1159580);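 note: tested at 20 µM; growth read once vehicle control cultures reached saturation at 30 °C; 1 = growth at the plate median or of vehicle wells; lower values mean less growth of the strain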
Settings: S. cerevisiae deletion strains, growth OD

Measured: normalized growth

COC(=O)C1[C@H]2C[C@H]3c4[nH]c5ccccc5c4CCN3C[C@@H]2CC[C@@H]1O (some centres not stated)
inactive: locus YAL013W, strain DEP1, stronger effect = lower value 1.02 | locus YAL021C, strain ccr4, stronger effect = lower value 0.991 | locus YAL026C, strain drs2, stronger effect = lower value 0.981 | locus YAL030W, strain snc1, stronger effect = lower value 0.976 | locus YBL061C, strain skt5, stronger effect = lower value 0.982 | locus YBR009C, strain hhf1, stronger effect = lower value 0.978 | locus YBR021W, strain FUR4, stronger effect = lower value 1.01 | locus YBR023C, strain chs3, stronger effect = lower value 0.964 | locus YBR171W, strain sec66, stronger effect = lower value 0.96 | locus YBR229C, strain ROT2, stronger effect = lower value 1 | locus YBR231C, strain swc5, stronger effect = lower value 0.965 | locus YBR279W, strain paf1, stronger effect = lower value 0.962 | locus YCL011C, strain gbp2, stronger effect = lower value 0.954 | locus YCL016C, strain dcc1, stronger effect = lower value 0.973 | locus YCL029C, strain bik1, stronger effect = lower value 1.03 | locus YCL061C, strain MRC1, stronger effect = lower value 0.976 | locus YCL069W, strain vba3, stronger effect = lower value 0.981 | locus YCR088W, strain abp1, stronger effect = lower value 0.977 | locus YDL005C, strain med2, stronger effect = lower value 0.971 | locus YDL035C, strain GPR1, stronger effect = lower value 1.02 | locus YDL040C, strain nat1, stronger effect = lower value 0.974 | locus YDL074C, strain BRE1, stronger effect = lower value 1.05 | locus YDL101C, strain DUN1, stronger effect = lower value 1.01 | locus YDL134C, strain PPH21, stronger effect = lower value 1.02 | locus YDL185W, strain tfp1, stronger effect = lower value 1.02 | locus YDL192W, strain arf1, stronger effect = lower value 1.02 | locus YDR001C, strain nth1, stronger effect = lower value 0.964 | locus YDR069C, strain doa4, stronger effect = lower value 0.954 | locus YDR101C, strain arx1, stronger effect = lower value 1.01 | locus YDR137W, strain rgp1, stronger effect = lower value 0.945 | locus YDR150W, strain NUM1, stronger effect = lower value 1.01 | locus YDR159W, strain sac3, stronger effect = lower value 0.925 | locus YDR162C, strain NBP2, stronger effect = lower value 1.01 | locus YDR195W, strain ref2 0.943 | locus YDR297W, strain sur2, stronger effect = lower value 0.979 | locus YDR318W, strain mcm21, stronger effect = lower value 1.03 | locus YDR334W, strain swr1, stronger effect = lower value 0.946 | locus YDR335W, strain msn5, stronger effect = lower value 0.97 | locus YDR388W, stronger effect = lower value 1.02 | locus YDR392W, strain spt3, stronger effect = lower value 1.01 | locus YDR502C, strain sam2, stronger effect = lower value 1.01 | locus YEL003W, strain gim4, stronger effect = lower value 0.97 | locus YEL037C, strain rad23, stronger effect = lower value 0.979 | locus YEL061C, strain CIN8 (second series), stronger effect = lower value 0.962 | locus YEL061C, strain CIN8, stronger effect = lower value 1.01 | locus YER015W, strain faa2, stronger effect = lower value 0.983 | locus YER016W, strain bim1, stronger effect = lower value 0.982 | locus YER110C, stronger effect = lower value 1.01 | locus YER111C, strain swi4, stronger effect = lower value 0.986 | locus YER155C, strain BEM2 (second series), stronger effect = lower value 0.945 | locus YER155C, strain BEM2, stronger effect = lower value 1.01 | locus YER167W, strain BCK2, stronger effect = lower value 1.01 | locus YFR010W, strain ubp6, stronger effect = lower value 0.952 | locus YGL078C, strain dbp3, stronger effect = lower value 1.01 | locus YGL086W, strain mad1, stronger effect = lower value 1 | locus YGL167C, strain pmr1, stronger effect = lower value 0.944 | locus YGL173C, strain kem1, stronger effect = lower value 0.989 | locus YGL227W, strain vid30, stronger effect = lower value 0.962 | locus YGL240W, strain doc1, stronger effect = lower value 0.954 | locus YGL248W, strain PDE1, stronger effect = lower value 1.01 | locus YGL253W, strain hxk2, stronger effect = lower value 0.975 | locus YGR078C, strain PAC10, stronger effect = lower value 1.03 | locus YGR135W, strain pre9, stronger effect = lower value 1.01 | locus YGR229C, strain SMI1, stronger effect = lower value 1.01 | locus YGR252W, strain gcn5, stronger effect = lower value 0.976 | locus YHR013C, strain ard1, stronger effect = lower value 0.979 | locus YHR027C, strain rpn1, stronger effect = lower value 0.972 | locus YHR030C, strain SLT2, stronger effect = lower value 1.02 | locus YHR079C, strain IRE1 (second series), stronger effect = lower value 1.02 | locus YHR079C, strain IRE1, stronger effect = lower value 1.02 | locus YHR094C, strain hxt1, stronger effect = lower value 1.01 | locus YHR129C, strain ARP1, stronger effect = lower value 0.999 | locus YHR142W, strain chs7, stronger effect = lower value 0.983 | locus YHR200W, strain rpn10, stronger effect = lower value 1.02 | locus YIL066C, strain RNR3, stronger effect = lower value 1.02 | locus YIL073C, strain SPO22, stronger effect = lower value 1.05 | locus YIL125W, strain kgd1, stronger effect = lower value 1.01 | locus YIR030C, strain dcg1, stronger effect = lower value 1.02 | locus YJL092W, strain hpr5, stronger effect = lower value 0.982 | locus YJL095W, strain BCK1 (second series), stronger effect = lower value 0.981 | locus YJL095W, strain BCK1, stronger effect = lower value 1.05 and 1.01 | locus YJL115W, strain asf1, stronger effect = lower value 0.966 | locus YJL129C, strain trk1, stronger effect = lower value 0.977 | locus YJL134W, strain LCB3, stronger effect = lower value 1.01 | locus YJL154C, strain vps35, stronger effect = lower value 0.964 | locus YJL164C, strain tpk1, stronger effect = lower value 1 | locus YJL166W, strain qcr8, stronger effect = lower value 0.953 | locus YJL168C, strain set2, stronger effect = lower value 1.02 | locus YJL187C, strain SWE1 (second series), stronger effect = lower value 1.03 | locus YJL187C, strain SWE1, stronger effect = lower value 0.98 | locus YJR043C, strain POL32, stronger effect = lower value 1.02 | locus YJR066W, strain TOR1, stronger effect = lower value 1.02
